Here are results for twelve sequences from PMC5700166.

Numbering of substitutions follows the chain as printed.

What all share (experiment): protein-binding microarray (PBM); PBM: ~300 nM protein, 6 mM HEPES pH 7.8, 80 mM KCl, 0.5 mM EDTA, 0.5 mM EGTA, 6% glycerol, 35 ng/ul poly-dIdC, 1% milk, 1 h, room temperature; Ap Aiptasia and Nv Nematostella (sea anemones) / Co Capsaspora / Aq Amphimedon (sponge) / Dm Drosophila / Hu human; RHD is the Rel homology domain; high values mean tight binding
Common to all, as to details: dsDNA, one strand shown

Assay [1] deals with T1, GST-Ap-NF-kB RHD (Exaiptasia pallida (Aiptasia), UniProt A0A913YAJ5 2-422).
T1 sequence: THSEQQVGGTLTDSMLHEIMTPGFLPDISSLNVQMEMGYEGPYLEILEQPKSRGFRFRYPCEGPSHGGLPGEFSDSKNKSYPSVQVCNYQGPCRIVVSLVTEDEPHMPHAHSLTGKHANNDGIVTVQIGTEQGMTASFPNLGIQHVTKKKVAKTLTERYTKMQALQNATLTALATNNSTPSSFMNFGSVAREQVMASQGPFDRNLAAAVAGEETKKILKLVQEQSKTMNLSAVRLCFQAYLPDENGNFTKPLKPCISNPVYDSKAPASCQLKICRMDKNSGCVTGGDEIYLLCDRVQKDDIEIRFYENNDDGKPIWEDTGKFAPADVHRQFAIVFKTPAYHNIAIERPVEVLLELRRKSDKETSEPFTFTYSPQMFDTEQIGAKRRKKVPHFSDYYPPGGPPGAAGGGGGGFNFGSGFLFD

Assay [2] concerns the target T2, GST-Nv-NF-kB (Cys allele) (Nematostella vectensis, UniProt E5G601 2-411).
T2 sequence: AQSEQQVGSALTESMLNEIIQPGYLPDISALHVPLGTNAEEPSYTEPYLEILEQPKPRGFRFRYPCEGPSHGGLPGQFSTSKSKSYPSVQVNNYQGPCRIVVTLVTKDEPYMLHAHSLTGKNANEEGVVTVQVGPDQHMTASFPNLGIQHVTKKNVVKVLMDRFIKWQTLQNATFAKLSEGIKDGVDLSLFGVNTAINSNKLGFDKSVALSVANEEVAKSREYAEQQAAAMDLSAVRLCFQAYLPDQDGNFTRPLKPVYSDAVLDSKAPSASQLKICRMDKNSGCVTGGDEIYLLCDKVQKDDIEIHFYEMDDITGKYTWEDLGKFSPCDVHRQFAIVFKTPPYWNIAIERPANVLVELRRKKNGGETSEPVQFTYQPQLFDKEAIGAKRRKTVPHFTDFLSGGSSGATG

For assay [3], the target named is T3, GST-Nv-NF-kB (Ser allele) (Nematostella vectensis, UniProt A7UNT2 2-411).
T3 sequence: T2 sequence with Q21R, C66S, S207N, E215Q, V217A, E225K, A268E, D399E

In assay [4] the target is T4, GST-Co-NF-kB (Capsaspora owczarzaki, UniProt F1ARL5 200-546).
T4 sequence: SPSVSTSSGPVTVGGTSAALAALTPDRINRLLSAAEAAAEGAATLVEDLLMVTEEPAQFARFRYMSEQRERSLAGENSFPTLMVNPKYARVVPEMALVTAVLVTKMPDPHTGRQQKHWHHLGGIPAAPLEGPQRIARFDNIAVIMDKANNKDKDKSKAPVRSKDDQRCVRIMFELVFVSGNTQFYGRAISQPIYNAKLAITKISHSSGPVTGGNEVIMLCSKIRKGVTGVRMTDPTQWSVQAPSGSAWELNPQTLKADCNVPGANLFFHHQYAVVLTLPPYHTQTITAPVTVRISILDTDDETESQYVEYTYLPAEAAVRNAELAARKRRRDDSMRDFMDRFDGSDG

In assay [5] the target is T5, GST-Dm-Relish (Drosophila melanogaster, UniProt Q94527 99-473).
T5 sequence: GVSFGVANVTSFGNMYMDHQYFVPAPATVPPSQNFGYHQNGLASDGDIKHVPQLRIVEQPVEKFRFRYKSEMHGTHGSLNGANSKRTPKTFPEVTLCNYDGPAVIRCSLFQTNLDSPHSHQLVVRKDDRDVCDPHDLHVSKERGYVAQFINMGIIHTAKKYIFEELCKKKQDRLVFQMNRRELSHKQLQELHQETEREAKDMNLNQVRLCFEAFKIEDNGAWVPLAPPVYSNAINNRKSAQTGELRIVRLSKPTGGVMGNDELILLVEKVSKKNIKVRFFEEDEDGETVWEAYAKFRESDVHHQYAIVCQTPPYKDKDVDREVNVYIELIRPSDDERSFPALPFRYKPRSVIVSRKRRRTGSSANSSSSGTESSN

In assay [6] the target is T6, GST-Aq-NF-kB (Amphimedon queenslandica, UniProt A9Y5G7 2-389).
T6 sequence: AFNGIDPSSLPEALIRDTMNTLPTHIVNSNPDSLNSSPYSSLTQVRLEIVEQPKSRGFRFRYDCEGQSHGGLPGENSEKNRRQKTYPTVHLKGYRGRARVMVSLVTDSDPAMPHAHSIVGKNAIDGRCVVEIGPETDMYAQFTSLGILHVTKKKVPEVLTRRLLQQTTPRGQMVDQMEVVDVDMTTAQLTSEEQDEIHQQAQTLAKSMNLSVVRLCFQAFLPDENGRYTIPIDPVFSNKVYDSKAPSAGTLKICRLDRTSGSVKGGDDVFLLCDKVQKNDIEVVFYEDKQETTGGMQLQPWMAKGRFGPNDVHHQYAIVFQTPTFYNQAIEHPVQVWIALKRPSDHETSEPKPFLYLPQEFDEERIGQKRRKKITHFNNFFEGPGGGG

The target of assay [7] is GST-Hu-p50 (Homo sapiens, UniProt P19838 7-356).
Chain of GST-Hu-p50 (P19838 7-356): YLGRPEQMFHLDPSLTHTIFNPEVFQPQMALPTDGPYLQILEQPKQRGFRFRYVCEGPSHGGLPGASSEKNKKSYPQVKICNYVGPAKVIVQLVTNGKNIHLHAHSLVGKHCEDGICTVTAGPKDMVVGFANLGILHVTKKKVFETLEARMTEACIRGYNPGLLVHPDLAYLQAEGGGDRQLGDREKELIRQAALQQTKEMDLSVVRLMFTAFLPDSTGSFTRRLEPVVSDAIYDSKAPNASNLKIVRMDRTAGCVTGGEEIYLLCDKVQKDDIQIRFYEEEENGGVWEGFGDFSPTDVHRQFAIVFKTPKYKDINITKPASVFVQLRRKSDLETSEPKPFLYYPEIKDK

For “CCGATTAACATCAGGGGATTCACTGATGTTAATCGGGTCTTGATTCGCTTGACGCTGCTG”, the binding signal in assay [1] came out at 7.47 z-score; in assay [2] it was 7.31 z-score; in assay [3], 7.91 z-score; in assay [4] it was 3.35 z-score; in assay [5], 10.3 z-score; in assay [6], 6.42 z-score. Moreover, in assay [7], the binding signal was determined as 6.59 z-score.

On to “CCGATTAACATCAGGGAACTCCCTGATGTTAATCGGGTCTTGATTCGCTTGACGCTGCTG”, for which the binding signal in assay [1] was 8.33 z-score; in assay [2], 10.6 z-score; in assay [3], 6.92 z-score; in assay [4], 3.39 z-score; in assay [5], 9 z-score; in assay [6], 9.76 z-score. Besides, the binding signal in assay [7] worked out at 6.16 z-score.

For “CCGATTAACATCAGGGGAGGGACTGATGTTAATCGGGTCTTGATTCGCTTGACGCTGCTG”, the binding signal in assay [1] amounted to 4.36 z-score; in assay [2] it was 4.69 z-score; in assay [3] it was 4.55 z-score; in assay [4], 2.92 z-score; in assay [5], 3.83 z-score; in assay [6], 5.21 z-score. In addition, the binding signal in assay [7] turned out to be 3.82 z-score.

As for “CCGATTAACATCAATTCTCCCCCTGATGTTAATCGGGTCTTGATTCGCTTGACGCTGCTG”, the binding signal in assay [1] amounted to 6.48 z-score; in assay [2] it was 6.19 z-score; in assay [3], 8.64 z-score; in assay [4] it was 10.7 z-score; in assay [5], 3.06 z-score; in assay [6], 5.16 z-score. Also, the binding signal in assay [7] stood at 6.9 z-score.

Regarding “CCGATTAACATCAGGGAGTTTTATGATGTTAATCGGGTCTTGATTCGCTTGACGCTGCTG”, the binding signal turned out to be 5.33 z-score in assay [1]; 7.35 z-score in assay [2]; 6.78 z-score in assay [3]; 2.72 z-score in assay [4]; 5.65 z-score in assay [5]; 6.93 z-score in assay [6]. This sequence also gave a binding signal in assay [7] of 5.8 z-score.

Take “CCGATTAACATCAGGGAATTCTATGATGTTAATCGGGTCTTGATTCGCTTGACGCTGCTG”: the binding signal amounted to 5.04 z-score in assay [1]; 6.52 z-score in assay [2]; 6.75 z-score in assay [3]; 3.81 z-score in assay [4]; 3.59 z-score in assay [5]; 5.61 z-score in assay [6]. For the same sequence, the binding signal in assay [7] came out at 4.8 z-score.

As for “CCGATTAACATCAAAAGTCCCCTTGATGTTAATCGGGTCTTGATTCGCTTGACGCTGCTG”, the binding signal in assay [1] was found to be 8.69 z-score; in assay [2], 9.23 z-score; in assay [3], 8.99 z-score; in assay [4], 3.35 z-score; in assay [5] it was 9.45 z-score; in assay [6], 7.89 z-score. Moreover, in assay [7], the binding signal was determined as 7.27 z-score.

Take “CCGATTAACATCACACATTCCCCTGATGTTAATCGGGTCTTGATTCGCTTGACGCTGCTG”: the binding signal in assay [1] was 6.52 z-score; in assay [2], 7.88 z-score; in assay [3] it was 8.75 z-score; in assay [4] it was 5.83 z-score; in assay [5] it was 2.91 z-score; in assay [6], 5.41 z-score. Moreover, the binding signal in assay [7] came to 5.28 z-score.

As to “CCGATTAACATCAGGGGGGTGTATGATGTTAATCGGGTCTTGATTCGCTTGACGCTGCTG”, the binding signal in assay [1] worked out at 3.69 z-score; in assay [2], 3.97 z-score; in assay [3], 4.14 z-score; in assay [4], 4.29 z-score; in assay [5] it was 4.17 z-score; in assay [6], 4.24 z-score. Also, in assay [7], the binding signal was determined as 3.91 z-score.

Consider “CCGATTAACATCAAAAAAGCCCCTGATGTTAATCGGGTCTTGATTCGCTTGACGCTGCTG”, for which the binding signal in assay [1] was 7.94 z-score; in assay [2], 11.4 z-score; in assay [3], 9.29 z-score; in assay [4], 1.83 z-score; in assay [5] it was 9.41 z-score; in assay [6], 8.77 z-score. This sequence also had a binding signal in assay [7] of 7.54 z-score.

Consider “CCGATTAACATCAAATTCCCCCTTGATGTTAATCGGGTCTTGATTCGCTTGACGCTGCTG”, for which the binding signal in assay [1] is 9.34 z-score; in assay [2], 10.3 z-score; in assay [3] it was 11 z-score; in assay [4], 8.93 z-score; in assay [5], 8.62 z-score; in assay [6] it was 8.5 z-score. The same sequence showed a binding signal in assay [7] of 8.06 z-score.

Take “CCGATTAACATCAGGACAACCCCTGATGTTAATCGGGTCTTGATTCGCTTGACGCTGCTG”: the binding signal in assay [1] was found to be 3.21 z-score; in assay [2], 3.16 z-score; in assay [3] it was 1.17 z-score; in assay [4], 1.02 z-score; in assay [5] it was 2.63 z-score; in assay [6] it was 5.78 z-score. In assay [7], this sequence returned a binding signal of 2.98 z-score.
